The results in this text go back to PubChem BioAssay AID504863 (Sanford-Burnham Center for Chemical Genomics, 2011).

The experiment relates to diaphorase (Clostridium kluyveri). Nature of the experiment: diaphorase inhibitors and chemical oxidizers, confirmation, counter-screen for P. falciparum G6PD inhibitor project, biochemical, fluorescence intensity, 30 µM NADPH (AID 504863).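 Also: 0% = DMSO with enzyme and 100% = DMSO wells lacking diaphorase.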 Conditions: Diaphorase/resazurin coupled assay, resorufin fluorescence, at 20 µM, stronger effect = higher value.

Molecules are shown by their SMILES. The list shows a part of the results. Unmarked numbers belong to inactive results.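 The calls were made as follows: active = inhibition averaging 50% or more, tested at 20 µM; inactive = the rest.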

For orientation: inhibition means the percentage by which the read-out fell short of the control.

In the case of `O=C1NC(=O)N(c2ccccc2)C(=O)/C1=C/c1ccc([N+](=O)[O-])s1`, the inhibition is 20.5%.
